Source: the supplement of paper PMC13380429
Counter-ions that a name gives are not always drawn. Unmarked numbers belong to inactive results.

System: Vero E6 infected with SARS-CoV-2
Experiment: inhibition of SARS-CoV-2 cytopathic effect; higher = more antiviral protection, active = above 15
Conditions: 48 h

SMILES	inhibition of SARS-CoV-2 cytopathic effect (1 nM) [%]	inhibition of SARS-CoV-2 cytopathic effect (8.33 nM) [%]	inhibition of SARS-CoV-2 cytopathic effect (100 nM) [%]	inhibition of SARS-CoV-2 cytopathic effect (833.33 nM) [%]	inhibition of SARS-CoV-2 cytopathic effect (10000 nM)
C[C@]12CC[C@H](O)C[C@H]1CC[C@@H]1[C@@H]2CC[C@]2(C)[C@@H](C3=CC(=O)OC3)CC[C@]12O [digitoxigenin]	-1.6	-1.96	-11.8	-13.3	-19.4%
O=C(O)C(O)Cc1ccc(O)c(O)c1 (stereo not given) [sodium-danshensu]	1.07	-0.48	2.17	-0.61	-1.7%
C[N+]1(C)CCC(OC(=O)C(O)(c2ccccc2)C2CCCC2)C1 (stereo not given) [glycopyrrolate]	-3.43	-1.27	-0.55	-0.2	-1.06%
COc1ccc2cc1Oc1ccc(cc1)C[C@H]1c3c(cc4c(c3Oc3cc5c(cc3OC)CCN(C)[C@@H]5C2)OCO4)CCN1C [cepharanthine]	-0.29	-1.27	-1.35	-2.66	21.3% (active)
COc1cc(O)c2c(c1)C(=O)c1cc(C)cc(O)c1C2=O [rheochrysidin]	1.91	1.62	1.33	-0.52	-0.59%
COc1ccc(C2(O)CCC(N3CC[C@@H](NC(=O)CNC(=O)c4cccc(C(F)(F)F)c4)C3)CC2)cn1 (stereo not given in full)	-0.385	0.89	-1.07	-1.1	-0.44%
C[C@H]1CO[C@@H]2Cn3cc(C(=O)NCc4ccc(F)cc4F)c(=O)c(O)c3C(=O)N12	0	1.03	1.79	1.33	-0.84%
CCc1c(O)cc(O)c(C(=O)c2ccc(OCCN3CCOCC3)c(OC)c2)c1CC(=O)N(CCOC)CCOC	-1.17	-2.57	-1.95	-1.17	0.48%
Cc1cccc(C)c1NC(=O)CN1CCCC1=O [nefiracetam]	-0.7	0.26	-2.77	1.22	-6.8%
CCCNC(C)C(=O)Nc1ccccc1C (stereo not given) [prilocaine]	3.07	-1.58	-0.81	2.12	2%
O=C1[O][SbH]23[O]C(=O)C([O]2)C2[O][SbH]4([O]C(=O)C([O]4)C1[O]3)[O]C2=O [antimonyl]	0.49	0.38	-2.02	0.19	-10.4%
O=C(Nc1cccc(Cl)c1)c1ccccn1	0.86	-0.89	-2.59	0.62	0.73%
COc1ccc2c(c1OC)C(=O)O[C@@H]2[C@H]1c2cc3c(cc2CCN1C)OCO3 [hydrastine-(1R,9S)]	2.12	0.73	1.14	1.33	-0.76%
O=C(/C=C/c1ccc(O)c(O)c1)OCCc1ccccc1 [caffeic-acid-phenethyl-ester]	-3.4	-2.75	-2.14	2.36	7.5%
CN(C)CCN(Cc1cccs1)c1ccccn1 [methapyrilene]	-0.83	-2.49	-1.39	-3.33	-1.68%
Cc1nc(-c2cccnc2)sc1C(=O)Nc1ccccc1-c1cn2c(CN3CCOCC3)csc2n1	-1.3	1.11	1.74	0.18	-2.05%
CC(C)NCC(O)COc1cccc2[nH]c3ccccc3c12 (stereo not given) [carazolol]	1.76	-2.21	-1.61	0	-4.08%
Nc1c(S(=O)(=O)O)cc(Nc2cccc3ccccc23)c2c1C(=O)c1ccccc1C2=O	-0.33	-0.72	-2.22	-1.16	-4.63%
Cc1oc(-c2ccccc2)nc1CCC(=O)c1ccc(CC2SC(=O)NC2=O)cc1 (stereo not given) [darglitazone]	2.44	3.08	-5.6	-5.76	-1.67%
Oc1ccc(/C=C/c2cc(O)cc(O)c2)cc1 [resveratrol]	1.06	0.64	-2.17	-0.25	3.82%

SMILES	inhibition of SARS-CoV-2 cytopathic effect (1 nM) [%]	inhibition of SARS-CoV-2 cytopathic effect (8.33 nM) [%]	inhibition of SARS-CoV-2 cytopathic effect (100 nM) [%]	inhibition of SARS-CoV-2 cytopathic effect (833.33 nM) [%]	inhibition of SARS-CoV-2 cytopathic effect (10000 nM)
CC(C)(C)NCC(O)c1ccccc1Cl (stereo not given) [tulobuterol]	2.01	1.33	-0.63	-10.6	2%
Nc1c2ccccc2nc2ccccc12 [9-aminoacridine]	-6.32	1.57	-3.73	0.13	-28.3%
C/C=C/C=C/C(=O)O [sorbic-acid]	1.14	2.26	-1.43	2.41	2.55%
O=C(Nc1ccc(Cl)cc1)Nc1cccc(-c2cccc(N3CCCC3)n2)c1	1	1.53	-2.03	-4.04	-6.24%
C[C@]12CCC(=O)C[C@@H]1CC[C@@H]1[C@@H]2CC[C@]2(C)[C@@H](O)CC[C@@H]12 [Dihydrotestosterone]	-0.75	-1.02	-1.92	-2.8	-3.3%
NCCCC[C@@H]1NC(=O)[C@@H](Cc2c[nH]c3ccccc23)NC(=O)[C@H](c2ccccc2)NC(=O)[C@@H]2C[C@@H](OC(=O)NCCN)CN2C(=O)[C@H](Cc2ccccc2)NC(=O)[C@H](Cc2ccc(OCc3ccccc3)cc2)NC1=O [pasireotide]	-6.41	-8.12	-5.04	-4.91	-5.41%
C[C@H]1O[C@@H](n2cc(F)c(=O)[nH]c2=O)[C@H](O)[C@@H]1O [doxifluridine]	-2.13	-1.63	1.63	-0.27	-0.71%
CC(=O)Nc1ccc(S(=O)(=O)Nc2ccc([N+](=O)[O-])cc2)cc1 [sulfanitran]	-1.18	-2.16	0.76	0.27	-4.49%
Cc1ccc(/N=C/N(C)/C=N/c2ccc(C)cc2C)c(C)c1 [amitraz]	-1.29	-0.98	-1.78	-1.85	0.1%
CCCc1cc(C)[nH]c(=O)c1CNC(=O)c1cc(-c2ccc(N3CCN(C(C)C)CC3)nc2)cc2c1cnn2C(C)C	-1.83	1	-2.55	-0.64	42.3% (active)
Cc1cc2cc3c(C)cc(=O)oc3c(C)c2o1 [trioxsalen]	1.96	2.74	0.65	3.62	-0.06%
COc1cc(S(C)(=O)=O)ccc1Nc1nc2ccc(-c3ccc(NC(=O)[C@H](C)c4ccc(F)cc4)cc3)cn2n1	0.71	-3.05	0.88	-5.66	-4.51%
CC(=O)Nc1ccc(OC[C@](C)(O)C(=O)Nc2ccc([N+](=O)[O-])c(C(F)(F)F)c2)cc1 [andarine]	-0.84	-0.36	-2.49	-1.89	-1.92%
CC[C@@H](CO)NCCN[C@@H](CC)CO [ethambutol]	3.83	4.26	4.86	5.12	2.55%
C[C@@H](O[C@H]1OCCN(Cc2nn[nH]c2CN(C)C)[C@H]1c1ccc(F)cc1)c1cc(C(F)(F)F)cc(C(F)(F)F)c1	-0.75	-1.76	-0.97	-4.49	7.29%
CC[C@@H](c1cccc(O)c1)[C@@H](C)CN(C)C [Tapentadol (hydrochloride)]	2	1.05	1.07	3.03	-0.29%
Cc1ccccc1C(OCCN(C)C)c1ccccc1 (stereo not given) [orphenadrine]	0.59	0.5	-0.66	1.65	-0.73%
COc1cc(OC)cc(N(CCNC(C)C)c2ccc3ncc(-c4cnn(C)c4)nc3c2)c1 [erdafitinib]	1.71	-0.38	0.68	-1.43	11.7%
COc1ccc2[nH]c([S+]([O-])Cc3ncc(C)c(OC)c3C)nc2c1 (stereo not given) [omeprazole]	0.48	2.24	1.08	3.07	1.79%
